Measurements reported in PubChem BioAssay (Tox21).
Inconclusive results are not listed. Activity calls are given as the source filed them. Calls follow the shape of the dose curve; as a rule, active = well fitted curve in the direction sought with a large enough effect in the repeat runs; inconclusive = weak or mixed curves; inactive = no such curve, though single readings can be large; an effect the other way counts as inactive or inconclusive.

Key:
[1] = Human pregnane X receptor (PXR) small molecule agonists, qHTS cell viability counter screen (AID 1346977); also: nearly all actives have a fitted effect of over 50% in size
Outline: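 HepG2 cells stably carrying the PXR-Luc reporter are cultured with 5% charcoal-stripped FBS and treated with compounds for 24hr. CellTiter-Fluor is added at 23hr and fluorescence is read after 1hr.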

[2] = Caspase-3/7 induction in HepG2 cells by small molecules, qHTS assay (AID 1346978); also: nearly all actives have a fitted effect of over 15% in size
Outline: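 Caspase-3/7 induction was measured by Caspase-Glo 3/7 luminescence (30 min, room temperature) after a 17 hr compound exposure of wild-type HepG2 cells seeded at 2,000 per well and pre-incubated 5 hr.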

[3] = Caspase-3/7 induction in CHO-K1 cells by small molecules, qHTS assay (AID 1346980); also: nearly all actives have a fitted effect of over 15% in size
Outline: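 Luminescent Caspase-Glo 3/7 read (30min, room temperature) quantified apoptosis induction. Cells were wild-type CHO-K1, treated with compound for 17hr at 37 C and 5% CO2.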

[4] = Caspase-3/7 induction in HepG2 cells by small molecules, qHTS cell viability counter screen (AID 1346981); also: series mostly up to about 92 µM; nearly all actives have a fitted effect of over 30% in size
Outline: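 Treatment of HepG2 cells with DMSO-delivered compounds ran 16 hr at 37 C following a 5-hr pre-incubation of 2,000 cells/well. CellTiter-Fluor fluorescence, read after 1 hr, served as the viability measure in a qHTS format.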

[5] = target: Nuclear receptor subfamily 1 group I member 2 (Homo sapiens) (UniProt O75469); experiment: Human pregnane X receptor (PXR) small molecule agonists, qHTS assay (AID 1346982); also: nearly all actives have a fitted effect of over 35% in size
Outline: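 Stable HepG2 line reporting PXR-mediated CYP3A4 expression via luciferase. Treatment: 24 hr with compounds in DMSO at 37 C. Detection: ONE-Glo luminescence.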

[6] = target: Nuclear receptor subfamily 1 group I member 2 (Rattus norvegicus) (UniProt Q9R1A7); experiment: Rat pregnane X receptor (rPXR) activation by small molecules, qHTS assay (AID 1346983); settings: rPXR luciferase reporter cells, One-Glo luminescence, 24 h; max activation: active compounds read high; also: nearly all actives have a fitted effect of over 20% in size
Outline: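 Luminescent readout (One-Glo luciferase, 30 min room temperature) followed 24 hr compound treatment at 37 C of rPXR cells plated 2,000 per well and preincubated 5hr; qHTS format with compounds delivered in DMSO.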

[7] = target: Nuclear receptor subfamily 1 group I member 2 (Homo sapiens) (UniProt O75469); experiment: CYP3A4 induction through human pregnane X receptor (PXR) by small molecules, qHTS assay (AID 1346984); also: nearly all actives have a fitted effect of over 40% in size
Outline: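 After 24 h at 37C with compound, DPX-2 cells (HepG2, co-transfected PXR response element and CYP3A4 promoter-luciferase) got 3uM final P450-Glo Luciferin-IPA for 3 h; One-Glo luminescence followed.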

[8] = target: Nuclear receptor subfamily 1 group I member 2 (Homo sapiens) (UniProt O75469); experiment: Human pregnane X receptor (PXR) activation by small molecules, qHTS assay (AID 1346985); also: nearly all actives have a fitted effect of over 40% in size
Outline: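 DPX-2 cells (HepG2 co-transfected with a PXR response element and a CYP3A4-promoter luciferase construct) were seeded at 2,000 per well, rested 5 hr at 37C, then exposed to DMSO-dissolved compounds for 24 hr. Activation was read as luciferase luminescence.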

[9] = target: Cytochrome P450 2D6 (Homo sapiens) (UniProt P10635); experiment: Cytochrome P450 Family 2 Subfamily D Member 6 (CYP2D6) small molecule antagonists: luciferase reporter qHTS assay (AID 1671196); also: nearly all actives have a fitted effect of over 50% in size; also: potency is read from the fitted curve at half-maximal effect
Outline: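 Chemicals tested for interference with CYP2D6 activity; proluciferin substrate, NADPH regeneration, 1 h at room temperature, luminescent detection.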

[10] = Caspase-3/7 induction in CHO-K1 cells by small molecules, qHTS cell viability counter screen (AID 1346979); also: nearly all actives have a fitted effect of over 35% in size; also: potency is read from the fitted curve at half-maximal effect
Outline: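 Seeding: 1,500 CHO-K1 cells/well. Rest: 5hr, 37C. Treatment: compounds in DMSO, 16hr. Read: CellTiter-Fluor, 1hr, fluorescence.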
% is scaled to controls: 0 for no effect and ±100 for the full control effect.

Chain of Nuclear receptor subfamily 1 group I member 2 (Rattus norvegicus) (Q9R1A7 whole entry, looked up): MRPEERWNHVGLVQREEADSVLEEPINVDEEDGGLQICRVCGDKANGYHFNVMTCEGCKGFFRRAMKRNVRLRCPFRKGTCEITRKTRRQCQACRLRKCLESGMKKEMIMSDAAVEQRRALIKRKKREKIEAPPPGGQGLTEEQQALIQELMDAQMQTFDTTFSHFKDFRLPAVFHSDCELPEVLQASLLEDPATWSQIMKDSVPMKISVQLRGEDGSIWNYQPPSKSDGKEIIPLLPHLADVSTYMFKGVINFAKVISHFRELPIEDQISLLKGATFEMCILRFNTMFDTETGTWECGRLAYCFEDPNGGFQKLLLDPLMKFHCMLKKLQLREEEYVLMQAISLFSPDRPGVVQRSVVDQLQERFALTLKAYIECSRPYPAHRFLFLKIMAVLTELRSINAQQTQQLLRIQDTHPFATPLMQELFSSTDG
Chain of Cytochrome P450 2D6 (Homo sapiens) (P10635 whole entry, looked up): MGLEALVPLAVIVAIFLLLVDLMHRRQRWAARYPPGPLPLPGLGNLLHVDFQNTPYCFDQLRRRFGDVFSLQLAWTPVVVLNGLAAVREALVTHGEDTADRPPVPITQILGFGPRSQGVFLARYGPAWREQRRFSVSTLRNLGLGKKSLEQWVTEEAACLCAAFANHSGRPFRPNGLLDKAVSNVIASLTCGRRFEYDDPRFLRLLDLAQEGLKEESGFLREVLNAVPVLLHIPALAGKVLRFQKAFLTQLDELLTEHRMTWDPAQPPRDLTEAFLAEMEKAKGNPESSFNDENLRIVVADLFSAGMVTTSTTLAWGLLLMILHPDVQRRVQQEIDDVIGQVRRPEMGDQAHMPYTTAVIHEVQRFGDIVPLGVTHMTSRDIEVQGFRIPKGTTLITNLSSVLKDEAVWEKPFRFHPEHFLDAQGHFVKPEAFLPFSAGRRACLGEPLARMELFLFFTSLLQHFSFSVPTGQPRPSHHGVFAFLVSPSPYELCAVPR
Chain of Nuclear receptor subfamily 1 group I member 2 (Homo sapiens) (O75469 whole entry, looked up): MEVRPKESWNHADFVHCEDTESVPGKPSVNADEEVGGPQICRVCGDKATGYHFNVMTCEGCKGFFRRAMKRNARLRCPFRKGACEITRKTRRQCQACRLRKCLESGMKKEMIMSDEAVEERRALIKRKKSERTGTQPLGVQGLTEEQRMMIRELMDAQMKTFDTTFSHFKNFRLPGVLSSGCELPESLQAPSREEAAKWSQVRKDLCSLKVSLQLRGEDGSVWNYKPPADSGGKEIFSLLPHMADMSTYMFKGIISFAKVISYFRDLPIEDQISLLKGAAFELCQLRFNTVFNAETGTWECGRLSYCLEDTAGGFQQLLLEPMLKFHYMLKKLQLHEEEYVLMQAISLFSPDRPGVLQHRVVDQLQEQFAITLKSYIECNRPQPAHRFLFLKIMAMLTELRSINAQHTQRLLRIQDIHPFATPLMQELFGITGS

Cc1ccc(C(=O)c2ccc(CC(=O)O)n2C)cc1
inactive: Potency [1] | outcome [2] | outcome [3] | Potency [4] | Potency [5] | max activation [6] -1.99% | Potency [7] | Potency [8] | Potency [9]

CCCC[N+](C)(CCCC)CCCC
active: Potency [9] 2.77 µM
inactive: Potency [1] | outcome [2] | Potency [10] | outcome [3] | Potency [4]

CNCC(O)c1ccc(O)c(O)c1 (configuration not stated)
inactive: Potency [1] | outcome [2] | outcome [3] | Potency [4] | Potency [5]

CCCCS(=O)(=O)N[C@@H](Cc1ccc(OCCCCC2CCNCC2)cc1)C(=O)O
inactive: Potency [1] | outcome [2] | Potency [10] | outcome [3] | Potency [4] | Potency [9]

CCNS(=O)(=O)c1ccc(C)cc1
inactive: Potency [1] | outcome [2] | outcome [3] | Potency [4]

CCOC(=O)COc1cc(-n2ncc(C(F)(F)F)c(C)c2=O)c(F)cc1Cl
inactive: Potency [1] | outcome [2] | Potency [10] | outcome [3] | Potency [4]
active: Potency [9] 63.3 µM

COCCOC[C@H](CC1(C(=O)NC2CCC(C(=O)O)CC2)CCCC1)C(=O)Oc1ccc2c(c1)CCC2 (some centres not stated)
active: Potency [10] 54.5 µM
inactive: Potency [1] | outcome [2] | outcome [3] | Potency [5] | Potency [9]

CCCCCC(=O)OCCc1ccccc1
inactive: Potency [1] | outcome [2] | Potency [10] | outcome [3] | Potency [4] | Potency [9]

CN(C)C(=O)Oc1ccc[n+](C)c1
inactive: Potency [1] | outcome [2] | outcome [3] | Potency [4] | Potency [5] | max activation [6] -1.23% | Potency [7] | Potency [8] | Potency [9]

CCCCOC(=O)CCC(C)=O
inactive: Potency [1] | outcome [2] | outcome [3] | Potency [4] | Potency [5] | Potency [9]

CO[C@@]1(NC(=O)CSC[C@@H](N)C(=O)O)C(=O)N2C(C(=O)O)=C(CSc3nnnn3C)CS[C@@H]21
inactive: Potency [1] | outcome [2] | outcome [3] | Potency [4] | Potency [5]

CCOC(=O)C1=NOC(c2ccccc2)(c2ccccc2)C1
inactive: Potency [1] | outcome [2] | Potency [10] | outcome [3] | Potency [4] | Potency [9]

O=C(O)CNC(=O)c1ccc(CO)o1
inactive: Potency [1] | outcome [2] | outcome [3] | Potency [4] | Potency [5]

CCN[C@@H]1C[C@H](N)[C@@H](OC2OC(CN)=CCC2N)[C@H](O)[C@H]1O[C@H]1OC[C@](C)(O)[C@H](NC)[C@H]1O (some centres not stated)
inactive: activity change, negative = cytotoxicity [1] 1.73% [at 0.349 µM] | caspase activation [2] 0.0658% [at 0.349 µM] | caspase-3/7 activation [3] -0.394% [at 0.349 µM] | activity change, negative = cytotoxicity [4] 3.51% [at 0.349 µM] | activation [5] -3.06% [at 0.349 µM] | max activation [6] -4.25% | Potency [7] | Potency [8]

O=C1NC(=O)C2CC=CCC12 (configuration not stated)
inactive: Potency [1] | outcome [2] | outcome [3] | Potency [4]

C[N+]1(C)CCCC(OC(=O)C(O)(c2ccccc2)c2ccccc2)C1 (configuration not stated)
active: Potency [9] 4.9 µM
inactive: Potency [1] | outcome [2] | outcome [3] | Potency [4] | Potency [5] | max activation [6] -3.64% | Potency [7] | Potency [8]

CC1OC1C1CCC2(C)OC2C1 (configuration not stated)
inactive: Potency [1] | outcome [2] | Potency [10] | outcome [3] | Potency [4] | Potency [9]

CCCCCCC#CC(=O)OC
inactive: Potency [1] | outcome [2] | Potency [10] | outcome [3] | Potency [4] | Potency [9]

CC(=O)OCC(=O)[C@@]1(O)[C@H](C)C[C@H]2[C@@H]3CCC4=CC(=O)C=C[C@]4(C)[C@@]3(F)[C@@H](O)C[C@@]21C
inactive: Potency [1] | outcome [2] | outcome [3] | Potency [4] | Potency [5] | Potency [7] | Potency [8] | Potency [9]

C[N+](C)(CCOc1ccccc1)Cc1cccs1
active: Potency [9] 0.195 µM
inactive: Potency [1] | outcome [2] | outcome [3] | Potency [4]

CC(C)(C)c1ccc(-c2ccc(C(C)(C)C)cc2)cc1
inactive: Potency [1] | outcome [2] | outcome [3] | Potency [4] | Potency [5] | Potency [9]

C[N+]1(CC2COC(c3ccccc3)(c3ccccc3)O2)CCCCC1 (configuration not stated)
active: Potency [9] 1.69 µM
inactive: activity change, negative = cytotoxicity [1] -0.185% [at 19 µM] | caspase activation [2] -0.482% [at 19 µM] | caspase-3/7 activation [3] -0.436% [at 19 µM] | activity change, negative = cytotoxicity [4] 9.88% [at 19 µM]

C=CC(C)(CCC=C(C)C)OC(=O)CC (configuration not stated)
inactive: Potency [1] | outcome [2] | outcome [3] | Potency [4] | Potency [5] | Potency [9]

CC(C(=O)O)c1cccc(Oc2ccccc2)c1 (configuration not stated)
inactive: Potency [1] | outcome [2] | outcome [3] | Potency [4] | max activation [6] -0.273% | Potency [9]

CC/C=C\CCOC(C)OCC (configuration not stated)
inactive: Potency [1] | outcome [2] | outcome [3] | Potency [5] | Potency [9]

C=C(C)C(=O)OCCOCCOCCOCCOC(=O)C(=C)C
inactive: Potency [1] | outcome [2] | outcome [3] | Potency [4] | Potency [9]

NC(=O)N1c2ccccc2CC(=O)c2ccccc21
inactive: Potency [1] | outcome [2] | outcome [3] | Potency [4] | max activation [6] -3.02%

CCCCOCCOC(=O)COc1cc(Cl)c(Cl)cc1Cl
inactive: outcome [2] | outcome [3] | Potency [4] | Potency [5]
